Usually AC50 stands for the concentration at which the activity in the assay is half-maximal.

Where “and” joins values, the source holds several entries; their conditions need not be identical. Equal entries are not always repeated. Where a structure was tested more than once in an assay, its records may differ in their call. Calls of active or inactive are those of the source. How the source made its calls: active means hit-call score of the fitted dose curve at least 0.9, where 1 is the maximum; inactive means score below 0.9.

Read-out in experiment [1]: Matrix Metallopeptidase 1 (MMP1), MMP1 (gene 4312)
As to the kind of experiment: BSK_BE3C_MMP1: BioMAP Diversity Plus: BE3C Assay for Matrix Metallopeptidase 1 (MMP1) Biomarker Activity (AID 2283024). The note with it: primary human bronchial epithelial cells; actives raise or lower the signal. The procedure, abridged:
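Human bronchial epithelial cells (BE3C system) exposed to compound for 24 h; MMP1 then quantified by ELISA. Activity was fitted in both directions relative to DMSO.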

The nature of experiment [2]: BSK_3C_Vis: BioMAP Diversity Plus: 3C Assay for Morphology Visualization (AID 2283025).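 Further: fitted both ways so gain or loss versus DMSO counts.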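 On AC50: light microscopy image of cell morphology used as background control.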 To be noted: primary human endothelial cells (HUVEC). The procedure, abridged: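 Chemicals were added to primary human umbilical vein endothelium, cells were incubated 24 h, and morphology was then visualized by light microscopy. Gain or loss of signal was fitted bidirectionally relative to DMSO.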

Experiment [3] can be described thus: BSK_4H_SRB: Viability Assessment in the BioMAP Diversity Plus: 4H Assay (AID 2283027).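 Further: cells exposed to compound for 24 h before staining.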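 On AC50: curves fitted both ways versus DMSO so AC50 may be loss or gain.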 The note with it: primary human endothelial cells (HUVEC). The procedure, abridged:
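Human umbilical vein endothelial cells, 24 h after chemical dosing; total protein measured by 0.1% sulforhodamine B staining after 10% TCA fixation, read at 560 nm. Bidirectional fitting against DMSO.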

The nature of experiment [4]: BSK_BE3C_SRB: Viability Assessment in the BioMAP Diversity Plus: BE3C Assay (AID 2283028).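 On AC50: fitted both ways so AC50 may mark signal gain or loss versus DMSO.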 To be noted: primary human bronchial epithelial cells. The procedure, abridged: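 Human primary bronchial epithelial cells were exposed to test chemicals for 24 h. Total protein in parallel cultures was then measured by staining with 0.1% sulforhodamine B after 10% TCA fixation, with absorbance read at 560 nm. Activity was fitted bidirectionally against DMSO.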

Read-out in experiment [5]: Thrombomodulin, THBD (gene 7056)
The experiment can be described thus: BSK_3C_Thrombomodulin: BioMAP Diversity Plus: 3C Assay for Thrombomodulin Biomarker Activity (AID 2283029). The note with it: primary human endothelial cells (HUVEC); actives raise or lower the signal. The procedure, abridged:
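Read-out is ELISA of thrombomodulin on human umbilical vein endothelium 24 h after chemical dosing. Gain or loss of signal is scored relative to DMSO. Overt cytotoxicity is checked in parallel cultures by sulforhodamine B staining.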

Read-out in experiment [6]: Urokinase-type plasminogen activator receptor (uPAR), PLAUR (gene 5329)
As to the kind of experiment: BSK_4H_uPAR: BioMAP Diversity Plus: 4H Assay for Urokinase-type plasminogen activator receptor (uPAR) Biomarker Activity (AID 2283030). To be noted: primary human endothelial cells (HUVEC); actives raise or lower the signal. The procedure, abridged:
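Primary human umbilical vein endothelial cells were exposed to chemical for 24 h before cell-surface uPAR was quantified by ELISA. Activity was fitted bidirectionally against the DMSO negative control baseline.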

Read-out in experiment [7]: Vascular endothelial growth factor receptor 2 (Homo sapiens) (UniProt P35968)
As to the kind of experiment: BSK_4H_VEGFRII: BioMAP Diversity Plus: 4H Assay for Vascular endothelial growth factor receptor 2 (VEGFR2) Biomarker Activity (AID 2283031).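 On AC50: cell-surface VEGFR2 protein level quantified by ELISA.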 To be noted: primary human endothelial cells (HUVEC); actives raise or lower the signal. The procedure, abridged: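 Primary human umbilical vein endothelial cells in the BioMAP 4H system were dosed with test chemical, and 24 h later VEGFRII was measured by ELISA. Activity was fitted bidirectionally against DMSO as negative control and baseline.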

Read-out in experiment [8]: Pselectin, SELP (gene 6403)
As to the kind of experiment: BSK_4H_Pselectin: BioMAP Diversity Plus: 4H Assay for Pselectin Biomarker Activity (AID 2283026). The note with it: primary human endothelial cells (HUVEC); actives raise or lower the signal. The procedure, abridged: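 ELISA read-out of P-selectin on human umbilical vein endothelium after 24 h of dosing. Values derive from bidirectional fitting relative to DMSO. Parallel SRB protein staining flagged overt cytotoxicity.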

Read-out in experiment [9]: Human Leukocyte Antigen - DR isotype (HLADR), HLA-DRA (gene 3122)
The experiment can be described thus: BSK_BE3C_HLADR: BioMAP Diversity Plus: BE3C Assay for Human Leukocyte Antigen - DR isotype (HLADR) Biomarker Activity (AID 2283032). To be noted: primary human bronchial epithelial cells; actives raise or lower the signal. The procedure, abridged:
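ELISA read-out of HLA-DR on human lung bronchial epithelial primary cells, measured 24 h post-dosing. Both increases and decreases were scored relative to DMSO vehicle.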

Consider `CC(=O)CC(C)(C)O`, for which the result in experiment [1], in experiment [2], in experiment [3], in experiment [4], in [5] and in experiment [6] was inactive. The outcome in experiment [7] was inactive.

`CCCCC(CC)COC(=O)CCCCC(=O)OCC(CC)CCCC` (configuration not stated): the outcome in [1], in experiment [2], in experiment [8], in experiment [3], in [4] and in [5] was inactive. The outcome in experiment [6] and in experiment [7] was inactive.

As for `FC(F)(I)C(F)(F)C(F)(F)C(F)(F)C(F)(F)C(F)(F)I`, the concentration at half-maximal activity (AC50) in [4] is 23.6 µM (active) [middle of 5 runs]; in [5] it was 30 µM (active) [middle of 4 runs]; in experiment [7] it was 55.1 µM (active) and 7.3 µM (active). The outcome in experiment [5] and in experiment [7] was inactive.

For `COC(=O)CCCCC(=O)OC`, the result in experiment [1], in [2], in experiment [3], in experiment [4], in experiment [5] and in experiment [6] was inactive. Moreover, the result in [7] and in experiment [9] was inactive.

As to `NC(=O)N1C(=O)C(C(=O)c2cc(Cl)cs2)c2cc(F)c(Cl)cc21` (configuration not stated), the half-maximal activity concentration (AC50) in experiment [1] is 2.77 µM (active); in experiment [2] it was 37.5 µM (active); in [3], 15.2 µM (active); in [4], 9.99 µM (active); in experiment [6], 12.7 µM (active); in experiment [9], 2.85 µM (active). Besides, the result in experiment [5] and in experiment [7] was inactive.

As for `CCN(CC)CCNc1ccc(CNC=O)c2sc3ccc(OC)cc3c(=O)c12`, the half-maximal activity concentration (AC50) in experiment [1] is 20 µM (active); in [2], 14.4 µM (active); in [3], 25.4 µM (active); in [6], 9.57 µM (active); in [7], 20 µM (active). Also, the result in experiment [4] and in [5] was inactive.

As for `CC[C@H](C)[C@@H](C(=O)O)n1sc2ccccc2c1=O`, the result in [1], in experiment [2], in [3], in [4], in [5] and in [6] was inactive. Further, in [7], the result was inactive.

For `OCCC(F)(F)C(F)(F)C(F)(F)C(F)(F)C(F)(F)C(F)(F)F`, the result in experiment [1], in experiment [2], in [3], in experiment [4], in experiment [5] and in experiment [6] was inactive. The result in experiment [7] and in experiment [9] was inactive. Besides, the AC50 in experiment [7] was 7.51 µM (active).

Consider `c1ccc2c(c1)Cc1ccccc1-2`, for which the result in experiment [1], in [2], in experiment [3], in experiment [4], in [5] and in [6] was inactive. Moreover, in experiment [7], the outcome was inactive.

For the molecule `COCC(C)O` (configuration not stated), the outcome in experiment [1], in experiment [2], in [8], in experiment [3], in experiment [4] and in experiment [5] was inactive. The result in [6], in [7] and in experiment [9] was inactive.

In the case of `c1ccc2c(c1)ccc1ccccc12`, the result in [1], in experiment [2], in experiment [3], in [4], in experiment [5] and in experiment [6] was inactive. The outcome in experiment [7] was inactive.

For `CCCCCCCCCCCCc1ccccc1S(=O)(=O)O`, the AC50 in [1] is 28.8 µM (active); in experiment [2] it was 39 µM (active); in experiment [4] it was 7.1 µM (active); in experiment [9], 8.12 µM (active). The outcome in experiment [3], in experiment [5], in [6] and in experiment [7] was inactive.

With `NCC(F)(F)C(F)(F)C(F)(F)C(F)(F)C(F)(F)C(F)(F)C(F)(F)F`, the outcome in experiment [1], in [3], in experiment [4], in experiment [5], in experiment [6] and in experiment [7] was inactive. Further, in experiment [7], the AC50 was 7.22 µM (active).

With `CC1=C(/C=C/C(C)=C/C=C/C(C)=C/C(=O)O)C(C)(C)CCC1`, the concentration at half-maximal activity (AC50) in experiment [1] is 0.854 µM (active); in [8], 31.7 µM (active); in [9], 20 µM (active). The result in [2], in [3], in experiment [4], in [5], in experiment [6] and in experiment [7] was inactive.

Regarding `CCCCCCCCCCCCN1CCCC1=O`, the concentration at half-maximal activity (AC50) is 31.7 µM (active) in experiment [1]; 37.3 µM (active) in [2]; 30 µM (active) in experiment [8]; 33.4 µM (active) in experiment [3]; 32.8 µM (active) in experiment [4]; 34.9 µM (active) in experiment [6]. For the same molecule, the AC50 in experiment [9] was 26.2 µM (active). The result in experiment [5] and in experiment [7] was inactive.

On to `Cc1oc(-c2ccccc2)nc1CCOc1ccc(C[C@H](Nc2ccccc2C(=O)c2ccccc2)C(=O)O)cc1`, for which the result in [1], in experiment [5] and in [7] was inactive. Moreover, the half-maximal activity concentration (AC50) is 37.5 µM (active) in experiment [2]; 15.1 µM (active) in [3]; 5.13 µM (active) in experiment [4]; 15.6 µM (active) in experiment [6]; 3.01 µM (active) in experiment [9].

`CCCCCCCC(=O)O`: the result in [1], in experiment [2], in experiment [8], in [3], in [4] and in [5] was inactive. Further, the outcome in experiment [6], in experiment [7] and in [9] was inactive.

The record behind these values is PubChem BioAssay (EPA / NIEHS).
